An excerpt weighted towards active compounds, which were near 3% of everything screened.
Nrf2 activator: activators of Nrf2 (ARE) signaling | AREc32 ARE-luciferase reporter (MCF7-derived line), luminescence, 24 h | Potency, µM (titrated, usually from 46.1 µM), without a hit: top-dose activation, most hits filed as activators | actives 0.31% (n = 410,000) | AID 624171; note: % of control where 0% means no effect; nearly all actives have a fitted effect of over 65% in size
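Luminescent ARE reporter assay in AREc32_Fluc cells: overnight plating at 37 deg C, 24 hr compound incubation, Steady-Glo added, 30 min RT before reading.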
rTrxR1 inhibitor: inhibitors of rat thioredoxin reductase 1; O89049; Potency, µM (titrated, usually from 114 µM), for inactives: at the highest dose activity change, negative = inhibition, most hits filed as inhibitors; recombinant rTrxR1, NADPH fluorescence consumption, selenite substrate; AID 588453; actives 1% (n = 390,000); note: % is set by controls: 0 for no effect and ±100 for the full control effect; nearly all actives have a fitted effect of over 65% in size
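Rat TrxR1 (90 nM in the dispensed reagent) was pre-reduced with 400 uM NADPH for 5 min at room temperature, then incubated with compound for 15 min. After 400 uM selenite was added, NADPH fluorescence (Ex 340/Em 450 nm) was followed for 8 min.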
Nrf2 block: Nrf2 pathway inhibition; A549 ARE-Fluc reporter, luciferase luminescence, 18-24 h; Potency, µM (top dose mostly 46 µM), inactives show top-dose activity change, negative = inhibition, most hits filed as inhibitors; actives 2.1% (n = 360,000); note: % is set by controls: 0 for no effect and ±100 for the full control effect; nearly all actives have a fitted effect of over 60% in size
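A549 ARE_Fluc cells (5000/well, 5% FBS OPTI-MEM) pre-incubated 2 h, then treated with compounds 18-24 h at 37C/5% CO2 in concentration-response. CellTiter-Fluor viability read first; BugLite luciferase luminescence after 15 min at room temperature gives Nrf2 activity.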
TrxR1 substrate: is turned over as a substrate by rat TrxR1; purified TrxR1 substrate turnover, NADPH consumption readout; actives 0.01% (n = 390,000); O89049; Potency, µM (highest dose often 114 µM), inactives show at the top dose activity change, negative = substrate turnover; note: % is set by controls: 0 for no effect and ±100 for the full control effect; nearly all actives have a fitted effect of over 50% in size
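Rat TrxR1, dispensed at 90 nM, was prereduced with 400 uM NADPH (final) for 5 min at ~22 deg C, then incubated with compound 15 min before 400 uM selenite. A first-read NADPH fluorescence drop versus no-compound background flagged substrates.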
A549 viability: counter-screen for Nrf2 inhibitors: cytotoxicity in A549 cells | A549 ARE-Fluc cells, CellTiter-Fluor viability, 18-24 h | Potency, µM (series often up to 46 µM), for the others: at the highest dose activity change, negative = cytotoxicity, most hits filed as inhibitors | actives 0.16% (n = 390,000); note: % is set by controls: 0 for no effect and ±100 for the full control effect
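Cytotoxicity counterscreen: CellTiter-Fluor fluorescence was measured in A549 ARE_Fluc cells after 18-24 h of compound exposure in a concentration series. The subsequent BugLite luminescent read reports ARE-luciferase activity.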
GALK inh: galactokinase (human) inhibition. Purified GALK, Kinase-Glo residual ATP luminescence. Potency, µM (top dose mostly 57.5 µM), inactives show top-dose activity change, negative = inhibition, usual class: inhibitors. actives 0.007% (n = 270,000). AID 1868; note: % is set by controls: 0 for no effect and ±100 for the full control effect
Target sequence (P51570 whole entry, looked up): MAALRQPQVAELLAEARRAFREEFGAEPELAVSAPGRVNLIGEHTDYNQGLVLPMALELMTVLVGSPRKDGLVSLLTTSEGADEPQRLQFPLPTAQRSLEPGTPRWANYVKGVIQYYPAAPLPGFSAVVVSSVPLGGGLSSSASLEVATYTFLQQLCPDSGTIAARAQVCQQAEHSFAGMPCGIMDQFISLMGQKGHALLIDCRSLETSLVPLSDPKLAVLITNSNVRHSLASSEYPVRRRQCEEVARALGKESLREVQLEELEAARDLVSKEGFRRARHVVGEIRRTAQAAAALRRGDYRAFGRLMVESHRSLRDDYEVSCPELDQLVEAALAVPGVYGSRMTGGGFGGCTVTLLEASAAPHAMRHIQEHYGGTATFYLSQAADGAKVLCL
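Kinase-Glo Plus luminescence measured ATP left after a 1 h room-temperature reaction. The reaction used 5 nM GALK, 100 uM galactose and 35 uM ATP at pH 8.0 (20 mM HEPES, 5 mM MgCl2, 60 mM NaCl, 1 mM DTT, 0.01% BSA).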
* hit, by the source's call; [ ] = remark or other dose. Calls come from the whole dose curve; as a rule, active = well fitted curve in the direction sought with a large enough effect; inconclusive = small, poorly fitted or top-dose-only effect, or another doubt; inactive = no such curve, though single readings can be large; an effect the other way counts as inactive or inconclusive. Potency is the fitted concentration of half-maximal effect.

Results for Cc1nc([N+](=O)[O-])cn1CC(O)c1ccc2c(c1)OCO2 (stereo not given) ?
rTrxR1 inhibitor: 11%; TrxR1 substrate: 1%

What do the screens show for `Cc1ccc(S(=O)(=O)NCc2ccc(C(=O)N3CCN(c4ccccc4)CC3)cc2)cc1`?
Nrf2 activator: 0%; rTrxR1 inhibitor: 18%; Nrf2 block: 23µM*; TrxR1 substrate: 1%; A549 viability: -5%; GALK inh: -5%

How did O=C(Nc1ccc(F)cc1)Nc1ccc(N2CCCC2)c(S(=O)(=O)Nc2ccccc2Cl)c1 do in these assays?
Nrf2 activator: 3%; rTrxR1 inhibitor: 0%; Nrf2 block: 23µM*; TrxR1 substrate: -3%; A549 viability: inconclusive; GALK inh: -2%

How did COc1ccc(Br)cc1CC1C(=O)Nc2ccccc21 (stereo not given) do in these assays?
Nrf2 activator: 4%; rTrxR1 inhibitor: -6%; Nrf2 block: 7.3µM*; TrxR1 substrate: -12%; A549 viability: 2%

Results for Cc1ccc(CNC(=O)C(=O)NCCC2CCCCN2S(=O)(=O)c2ccc(C)cc2)cc1 (stereo not given) ?
Nrf2 activator: 4%; rTrxR1 inhibitor: 9%; Nrf2 block: inconclusive; TrxR1 substrate: -5%; A549 viability: 9%

Results for CCN1C(=O)C(Cc2nc3ccccc3c(=O)n2-c2cccc(C)c2)c2ccccc21 (stereo not given) ?
Nrf2 activator: 8%; rTrxR1 inhibitor: 23%; Nrf2 block: -17%; TrxR1 substrate: 1%; A549 viability: -8%

How did c1ccc(-c2cc3c(-n4cccc4)ncnc3o2)cc1 do in these assays?
Nrf2 activator: 3.2µM*; rTrxR1 inhibitor: 17%; Nrf2 block: 16%; TrxR1 substrate: 25%; A549 viability: -3%; GALK inh: 1%

What do the screens show for `Oc1ccc(/C=N/Nc2nc(-c3cccnc3)nc3ccccc23)c(O)c1`?
Nrf2 activator: -1%; rTrxR1 inhibitor: 29%; Nrf2 block: 21µM*; TrxR1 substrate: 5%; A549 viability: -13%; GALK inh: -2%

Results for CC1=C(/C=C/C(C)=C/C=C/C(C)=C/CO)C(C)(C)CCC1 ?
Nrf2 activator: 6%; rTrxR1 inhibitor: 50µM*; Nrf2 block: 2%; TrxR1 substrate: 0%; A549 viability: 23%

What do the screens show for `Nc1nc(-c2ccccc2)c(N=Nc2cccc3ccccc23)s1`?
Nrf2 activator: 24%; rTrxR1 inhibitor: -10%; Nrf2 block: -8%; TrxR1 substrate: -7%; A549 viability: 16µM*

Results for COc1ccc(-c2ccccc2[C@H]2[C@@H]3C=CC[C@@H](C)[C@@H]3C(=O)N2Cc2ccccc2)cc1 ?
Nrf2 activator: 3%; rTrxR1 inhibitor: 17%; Nrf2 block: 18µM*; TrxR1 substrate: 1%; A549 viability: inconclusive

What do the screens show for `CCOc1ccc(-c2cc(NC(=O)Nc3cccc(C(C)=O)c3)c(C(=O)OC)s2)cc1`?
Nrf2 activator: 4%; rTrxR1 inhibitor: 14%; Nrf2 block: inconclusive; TrxR1 substrate: 2%; A549 viability: -2%

What do the screens show for `CC(=O)Nc1ccc(C=NNc2nnc(NN=Cc3ccc(NC(C)=O)cc3)c3ccccc23)cc1`?
Nrf2 activator: 3%; rTrxR1 inhibitor: -26%; Nrf2 block: 18µM*; TrxR1 substrate: -15%; A549 viability: -6%

Results for COc1ccc(OCC(=O)NNc2c3ccccc3nc3ccccc23)cc1 ?
Nrf2 activator: -1%; rTrxR1 inhibitor: 3%; Nrf2 block: 21µM*; TrxR1 substrate: -1%; A549 viability: inconclusive; GALK inh: 0%

How did Cn1nc([N+](=O)[O-])nc1S(C)(=O)=O do in these assays?
Nrf2 activator: -2%; rTrxR1 inhibitor: inconclusive; Nrf2 block: 23µM*; TrxR1 substrate: -1%; A549 viability: -8%; GALK inh: -3%

High-throughput results deposited in PubChem BioAssay by National Center for Advancing Translational Sciences (NCATS).
